Our source for the Potency values is PubChem BioAssay (NCATS).

A short description of assay [1]: S16 Schwann cell PMP22 intronic element firefly luciferase assay (AID 624032). Note: nearly all actives have a fitted effect of over 30% in size. Note: potency is the fitted concentration of half-maximal effect. An outline of the steps:
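Luciferase reporter of PMP22 intronic-element expression in stably transfected S16 rat Schwann cells, read by ONE-Glo luminescence after 24 h compound exposure at 37 C. Activity scaled between DMSO (0%) and positive-control PTC124; concentration-effect curves quality-classified.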

A further assay deals with DIV14. In words: qHTS profiling for inhibitors of Plasmodium falciparum proliferation (AID 504749). Note: nearly all actives have a fitted effect of over 60% in size. Note: potency is the fitted concentration of half-maximal effect. The note with it: P. falciparum in erythrocytes, SYBR Green DNA, 72 h; series mostly up to 28.7 µM. An outline of the steps:
(§1)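 SYBR Green fluorescence of parasite DNA, read after lysis and overnight dark incubation, measured growth over 72 h in erythrocyte culture at 0.3% parasitemia and 2.5% hematocrit. Data normalised to DMSO and 0.29 uM artemisinin, with plate-drift correction.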

Another assay concerns GB4. The assay is described as above. The note with it: P. falciparum in erythrocytes, SYBR Green DNA, 72 h; series mostly up to 28.7 µM. The method, boiled down:
as §1

The subject of the next assay is ICS. Described as above. The settings on record: P. falciparum in erythrocytes, SYBR Green DNA, 72 h; series mostly up to 28.7 µM. The method, boiled down: as §1
For a further assay, the system named is W2. The description is as above. The settings on record: P. falciparum in erythrocytes, SYBR Green DNA, 72 h; series mostly up to 28.7 µM. An outline of the steps: as §1
Assay [2] has as its target Ubiquitin carboxyl-terminal hydrolase 1 (Homo sapiens) (UniProt O94782). Put plainly: Inhibitors of USP1/UAF1: Pilot qHTS (AID 504865).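 Note: rhodamine fluorescence freed from ubiquitin-rhodamine substrate followed over time; top concentration of the series differs between compounds; nearly all actives have a fitted effect of over 35% in size.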 An outline of the steps: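 Kinetic fluorescence assay: 1nM USP1/UAF1, 15 min compound preincubation, then 150nM Ub-Rho; 480/540 nm.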
For assay [3], the target named is Cytochrome P450 3A4 (Homo sapiens) (UniProt P08684). In words: qHTS Assay for Inhibitors and Substrates of Cytochrome P450 3A4 (AID 884). Note: nearly all actives have a fitted effect of over 50% in size. The method, boiled down:
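Luminescent readout of luciferin produced by CYP3A4 (20 nM) dealkylation of Luciferin-PPXE, 25 uM (its KM). NADPH-driven reaction ran 60 min at RT after 10 min compound preincubation; data scaled to 57 uM ketoconazole as 100% inhibition.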

Assay [4] can be described thus: Confirmation and Secondary Assay for Modulators of Hemoglobin Beta Chain Splicing at IVS2 654 locus (AID 910).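 Note: HeLa cells stably carrying EGFP split by mutant beta-globin IVS2-654 intron; per-well total GFP intensity by laser scanning cytometry after 2-day treatment.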 An outline of the steps: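 Readout: per-well total peak green fluorescence (488 nm ex, 500–520 nm em) from objects 5–250 µm, reflecting correct splicing of an EGFP-654 reporter. Compounds were applied for 2 days at 37 °C to overnight-plated HeLa EGFP-654 cells; controls were DMSO and 500 nM IVS2-654 PNA.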

Results filed as inconclusive are left out. The source made the active and inactive calls. Calls come from the whole dose curve; as a rule, active = well fitted curve in the direction sought with a large enough effect; inconclusive = small, poorly fitted or top-dose-only effect, or another doubt; inactive = no such curve, though single readings can be large; an effect the other way counts as inactive or inconclusive.

Sequence of Ubiquitin carboxyl-terminal hydrolase 1 (Homo sapiens) (O94782 whole entry, looked up): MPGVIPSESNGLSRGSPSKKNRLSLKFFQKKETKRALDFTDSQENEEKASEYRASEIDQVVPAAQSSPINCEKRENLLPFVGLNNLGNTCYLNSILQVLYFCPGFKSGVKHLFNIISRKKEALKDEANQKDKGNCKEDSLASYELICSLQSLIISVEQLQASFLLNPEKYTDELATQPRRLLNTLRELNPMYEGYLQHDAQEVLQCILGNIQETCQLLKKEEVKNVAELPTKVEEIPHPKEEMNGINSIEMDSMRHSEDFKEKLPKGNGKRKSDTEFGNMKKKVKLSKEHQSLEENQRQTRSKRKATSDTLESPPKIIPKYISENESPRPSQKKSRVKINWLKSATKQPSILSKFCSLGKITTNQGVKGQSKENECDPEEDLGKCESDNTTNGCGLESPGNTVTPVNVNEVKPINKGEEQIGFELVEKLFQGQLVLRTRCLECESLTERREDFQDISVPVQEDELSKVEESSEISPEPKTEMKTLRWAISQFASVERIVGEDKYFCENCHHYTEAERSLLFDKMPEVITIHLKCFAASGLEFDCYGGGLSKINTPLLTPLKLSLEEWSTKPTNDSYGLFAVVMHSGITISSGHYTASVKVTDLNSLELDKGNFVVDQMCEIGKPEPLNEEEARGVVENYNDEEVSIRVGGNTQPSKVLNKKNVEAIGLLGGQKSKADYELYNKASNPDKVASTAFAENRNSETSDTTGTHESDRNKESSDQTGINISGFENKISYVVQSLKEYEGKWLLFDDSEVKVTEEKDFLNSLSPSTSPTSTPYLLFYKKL
Sequence of Cytochrome P450 3A4 (Homo sapiens) (P08684 whole entry, looked up): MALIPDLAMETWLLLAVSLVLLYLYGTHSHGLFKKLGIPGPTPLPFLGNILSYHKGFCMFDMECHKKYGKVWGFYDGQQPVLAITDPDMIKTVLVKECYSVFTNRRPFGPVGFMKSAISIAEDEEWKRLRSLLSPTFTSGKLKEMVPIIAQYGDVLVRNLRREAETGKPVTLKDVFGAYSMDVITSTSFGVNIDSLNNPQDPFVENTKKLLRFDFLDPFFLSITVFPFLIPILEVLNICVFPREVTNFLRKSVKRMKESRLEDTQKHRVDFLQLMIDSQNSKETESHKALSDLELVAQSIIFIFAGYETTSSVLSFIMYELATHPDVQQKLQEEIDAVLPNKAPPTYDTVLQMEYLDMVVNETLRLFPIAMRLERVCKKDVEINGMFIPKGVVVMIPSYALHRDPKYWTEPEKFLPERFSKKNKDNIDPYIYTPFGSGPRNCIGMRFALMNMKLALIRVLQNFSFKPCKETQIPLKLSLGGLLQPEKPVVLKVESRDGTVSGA

In the case of `CCCCC(=O)OCC(=O)[C@]1(O)Cc2c(O)c3c(c(O)c2[C@H](OC2CC(NC(=O)C(F)(F)F)C(O)C(C)O2)C1)C(=O)c1c(OC)cccc1C3=O` (stereo not given in full), the Potency in assay [1] is 721 nM (active); with DIV14, 1690 nM (active); in the assay with GB4, 3790 nM (active); in the assay on ICS it was 794 nM (active); in the assay on W2, 1510 nM (active).
Taken in the same sequence, the figures for `CO[C@H]1C[C@@H]2CC[C@@H](C)[C@@](O)(O2)C(=O)C(=O)N2CCCC[C@H]2C(=O)O[C@H]([C@H](C)C[C@@H]2CC[C@@H](O)[C@H](OC)C2)CC(=O)[C@H](C)/C=C(\C)[C@@H](O)[C@@H](OC)C(=O)[C@H](C)C[C@H](C)/C=C/C=C/C=C/1C` were “inactive”, 1690 nM (active), 1690 nM (active), 501 nM (active) and 1200 nM (active).
Taken in the same sequence, the figures for `CC[C@H](C)[C@H]1O[C@]2(CC[C@@H]1C)C[C@@H]1C[C@@H](C/C=C(\C)[C@H](O[C@@H]3C[C@H](OC)[C@H](O[C@@H]4C[C@H](OC)[C@@H](O)[C@H](C)O4)[C@H](C)O3)[C@@H](C)/C=C/C=C3\CO[C@@H]4[C@H](O)C(C)=C[C@@H](C(=O)O1)[C@]34O)O2` were 9070 nM (active), 1690 nM (active), 1510 nM (active), 1260 nM (active) and 1690 nM (active).
As to `O=C(O)c1ccc(N[C@@H]2OC[C@@H](O)[C@@H](O)[C@@H]2O)cc1`, the Potency entry (in assay [2]; in assay [1]; in the assay on DIV14; with GB4; with ICS; in the assay with W2) was “inactive” throughout.
Regarding `CO/N=C(/C(=O)N[C@@H]1C(=O)N2C(C(=O)O)=C(CSc3cnns3)CS[C@H]12)c1csc(N)n1`, the Potency result (in assay [2]; in assay [1]; in the assay on DIV14; in the assay with GB4; in the assay on ICS; with W2) was “inactive” in each case.
In the case of `CC1OC(OCC2OC(Oc3c(-c4ccc(OCCO)c(OCCO)c4)oc4cc(OCCO)cc(O)c4c3=O)C(O)C(O)C2O)[C@@H](O)C(O)C1O` (stereo not given in full), the Potency entry (in assay [3]; in assay [4]; in assay [2]; in assay [1]; with DIV14; in the assay on GB4) was “inactive” each time. For the same compound, the Potency result in the assay with ICS and in the assay with W2 was “inactive” throughout.
As to `CC1OC(OC2CCC3(C)C(CCC4C3CC(O)C3(C)C(C5=CC(=O)OC5)CCC43O)C2)CC(O)C1OC1CC(O)C(OC2CC(O)C(OC3OC(CO)C(O)C(O)C3O)C(C)O2)C(C)O1` (stereo not given), the Potency entry (in assay [2]; in assay [1]; in the assay with DIV14; in the assay with GB4; in the assay with ICS; in the assay with W2) was “inactive” in each case.
With `CCCCCCCCCCCCCCCC(=O)OC[C@H](O)[C@H]1OC[C@@H](O)[C@@H]1O`, the Potency result (in assay [2]; in the assay with GB4; with ICS; in the assay with W2) was “inactive” throughout.
Consider `CO/N=C(/C(=O)N[C@@H]1C(=O)N2C(C(=O)O)=C(CSC(=O)c3ccco3)CSC12)c1csc(N)n1` (stereo not given in full), for which the Potency entry (in assay [2]; in assay [1]; in the assay with DIV14; in the assay on ICS; in the assay on W2) was “inactive” each time.
As for `C[n+]1c2cc(N)ccc2cc2ccc(N)cc21`, the Potency in the assay with DIV14 is 213 nM (active); with GB4, 213 nM (active); in the assay on W2 it was 757 nM (active).
With `CC1(Cn2ccnn2)[C@H](C(=O)O)N2C(=O)C[C@H]2S1(=O)=O` (stereo not given in full), the Potency result (in assay [2]; in assay [1]; in the assay with DIV14; in the assay on GB4; in the assay with ICS; in the assay with W2) was “inactive” throughout.
For the compound `Cc1ccc(/C=C2/C(=O)C3(C)CCC2C3(C)C)cc1` (stereo not given), the Potency result (in assay [2]; in assay [1]; in the assay with DIV14; in the assay with GB4; in the assay on ICS) was “inactive” throughout.
Regarding `Cc1ccccc1N1C(=O)c2cc(N)ccc2N/C1=C\F`, the Potency result (in assay [2]; in assay [1]; with GB4) was “inactive” throughout.
Turning to `NC(=O)c1ncn(C2OC(CO)C(O)C2O)c1N` (stereo not given), the Potency entry (in assay [3]; in assay [4]; in assay [2]; in assay [1]; in the assay on DIV14; in the assay on GB4) was “inactive” each time. The Potency entry in the assay on ICS and with W2 was “inactive” throughout.
Take `CCCC(=O)O[C@]1(C(=O)COC(C)=O)CC[C@H]2C3C[C@H](F)C4=CC(=O)C=CC4(C)[C@@]3(F)[C@@H](O)CC21C` (stereo not given in full): the Potency result in assay [1] is “inactive”.
Take `O=C(OC[C@@H]1O[C@@](O)(COC(=O)c2cccnc2)[C@H](OC(=O)c2cccnc2)[C@H]1OC(=O)c1cccnc1)c1cccnc1`: the Potency result (in assay [2]; in the assay with DIV14; in the assay with GB4; with ICS; with W2) was “inactive” throughout. Also, the Potency in assay [1] was 2560 nM (active).
`CCN(CC)CC(=O)Nc1c(C)cc(C)cc1C`: the Potency result (in assay [2]; in assay [1]; in the assay with DIV14; in the assay on GB4; with ICS) was “inactive” in each case.
`OCC(CO)NC1C[C@](O)(CO)[C@@H](O)[C@H](O)[C@H]1O` (stereo not given in full): the Potency result (in assay [2]; in assay [1]; in the assay on DIV14; in the assay with GB4; with ICS; in the assay on W2) was “inactive” in each case.
With `CCCCCOC(=O)Nc1nc(=O)n(C2O[C@H](C)[C@@H](O)[C@@H]2O)cc1F` (stereo not given in full), the Potency entry (in assay [2]; in assay [1]; in the assay on DIV14; in the assay on GB4; in the assay on ICS) was “inactive” throughout.
On to `OC[C@@H](O)C(O[C@@H]1O[C@@H](CO)[C@H](O)[C@H](O)[C@H]1O)[C@H](O)[C@@H](O)CO` (stereo not given in full), for which the Potency result (in assay [2]; in assay [1]; in the assay with DIV14; with GB4; in the assay with ICS; in the assay on W2) was “inactive” in each case.
For the compound `CC(=O)N1CC(O)CC1C(=O)O` (stereo not given), the Potency result (in assay [2]; in assay [1]; in the assay with DIV14; in the assay with GB4; in the assay with ICS; in the assay with W2) was “inactive” throughout.
